Assay outcomes as filed in PubChem.
Compounds with a hit are over-represented: about 10% of the library has one in this group of screens.
KB-3-1 tox – kills parental KB-3-1 adenocarcinoma cells | Potency, µM (highest dose often 46.1 µM), hits mostly cytotoxic | 1.4% of 400,000 active | KB-3-1 viability, CellTiter-Glo ATP luminescence, 72 h; also: % is scaled to controls: 0 for no effect and ±100 for the full control effect; nearly all actives have a fitted effect of over 60% in size
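Here the drug-naive KB-3-1 line serves as comparator for MDR sub-line selectivity; cells received compound titrations, 72 h at 37 °C, then CellTiter-Glo readout.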
Gal4-VP16 FLuc – Gal4-VP16 reporter inhibition counter-screen. Potency, µM (top dose mostly 53.6 µM), inactives show at the top dose activity, negative = inhibition, actives largely listed as inhibitors. AID 2546. 3.5% of 310,000 active. Drosophila S2 Gal4-VP16 UAS-luciferase, luminescence, 20 h;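 also: Gal4-VP16 expression switched on by copper sulfate through the metallothionein promoter; % is scaled to controls: 0 for no effect and ±100 for the full control effect; nearly all actives have a fitted effect of over 50% in size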
RORgamma inh – inhibitors of mouse ROR gamma transcriptional activity. Drosophila S2 Gal4-RORgamma UAS-luciferase reporter, 20 h. Potency, µM (highest dose often 53.6 µM), for inactives: at the top dose activity change, negative = inhibition, usual class: inhibitors. 5.4% of 310,000 active. AID 2551; also: % is scaled to controls: 0 for no effect and ±100 for the full control effect; nearly all actives have a fitted effect of over 60% in size
Target sequence (P51450 whole entry, looked up, the tested form may be a part): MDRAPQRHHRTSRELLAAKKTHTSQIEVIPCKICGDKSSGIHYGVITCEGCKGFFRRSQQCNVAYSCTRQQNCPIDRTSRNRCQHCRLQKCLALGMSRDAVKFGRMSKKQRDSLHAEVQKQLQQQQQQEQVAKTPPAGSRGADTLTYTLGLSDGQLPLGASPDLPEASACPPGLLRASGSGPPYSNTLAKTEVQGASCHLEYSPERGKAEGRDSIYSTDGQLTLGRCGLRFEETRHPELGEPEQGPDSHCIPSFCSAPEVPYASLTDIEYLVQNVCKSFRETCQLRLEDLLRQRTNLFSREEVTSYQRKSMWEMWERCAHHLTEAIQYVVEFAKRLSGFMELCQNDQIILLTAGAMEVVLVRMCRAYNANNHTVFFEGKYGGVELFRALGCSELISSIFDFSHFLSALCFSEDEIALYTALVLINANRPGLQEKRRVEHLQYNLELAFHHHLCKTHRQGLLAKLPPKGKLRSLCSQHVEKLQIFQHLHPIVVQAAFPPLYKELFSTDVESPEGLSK
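ROR gamma transcriptional activity was tracked as Gal4-UAS luciferase output in stably transfected Drosophila Schneider cells, with compound added 1 hr before 700 uM copper sulfate induction and a 20 hr ambient-temperature incubation.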
MCF10A rerep – inducers of DNA re-replication in MCF 10A breast cells; MCF 10A DNA re-replication, Hoechst nuclear intensity, 48 h; Potency, µM (doses to about 46.1 µM), without a hit: top-dose activity, positive = re-replication, most hits filed as activators; 2.9% of 350,000 active; AID 624296; also: % of control where 0% means no effect; nearly all actives have a fitted effect of over 50% in size
KB-V1 cytotox – kills drug-selected multidrug resistant KB-V1 cells | KB-V1 MDR cells viability, CellTiter-Glo, 72 h | AID 1347076 | Potency, µM (doses to about 46.1 µM), actives largely listed as cytotoxic | 3.4% of 400,000 active; also: % is scaled to controls: 0 for no effect and ±100 for the full control effect; nearly all actives have a fitted effect of over 60% in size
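In this primary screen, KB-V1 cells overexpressing P-gp are incubated with library compounds (lowest to highest concentration) for 72 h at 37 degrees C before a luminescent ATP viability read.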
SW480 rerep – inducers of DNA re-replication in SW480 colon cancer cells; SW480 DNA re-replication, Hoechst DNA content imaging, 48 h; Potency, µM (titrated, usually from 46.1 µM), for the others: at the top dose re-replication activation, most hits filed as activators; 1.8% of 340,000 active; also: % of control where 0% means no effect; nearly all actives have a fitted effect of over 55% in size
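Per well, 250 cells were exposed to pinned compound for 48 hr. Nuclear DNA was visualised with Hoechst (40 min, 37 C) and total object intensity recorded by fluorescence scanning.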
Starred values were filed as active, the others as inactive; [ ] = remark or other dose. Calls follow the shape of the dose curve; as a rule, active = well fitted curve in the direction sought with a large enough effect; inconclusive = small, poorly fitted or top-dose-only effect, or another doubt; inactive = no such curve, though single readings can be large; an effect the other way counts as inactive or inconclusive. Potency is read from the fitted curve at half-maximal effect.

Screening O=C(CN1C(=O)c2ccccc2S1(=O)=O)c1ccc(F)c(F)c1 returned KB-3-1 tox inactive, Gal4-VP16 FLuc 11µM*, RORgamma inh 10µM*, MCF10A rerep 0%, KB-V1 cytotox inconclusive and SW480 rerep -7%.
For CC(C)(C)c1cc(CCC(=O)NN)cc(C(C)(C)C)c1O the results were KB-3-1 tox inactive, Gal4-VP16 FLuc 3%, RORgamma inh -35%, MCF10A rerep 0%, KB-V1 cytotox inactive and SW480 rerep 2%.
`COc1cc(-c2nnc(SCc3ccccc3Cl)o2)cc(OC)c1OC` gave KB-3-1 tox inactive, RORgamma inh 10%[0.365 µM], MCF10A rerep 21µM*, KB-V1 cytotox 2.3µM* and SW480 rerep -4%.
Cc1cccc(N2C(=O)CC(Cn3nc(C)cc3C)C2=O)c1 (centres undefined) was read as KB-3-1 tox inactive, Gal4-VP16 FLuc 3%, RORgamma inh -1%, MCF10A rerep -1%, KB-V1 cytotox inactive and SW480 rerep 0%.
`CC(C)C[C@H]1CN(CCCC[C@H]2CNC(=O)C(=O)N2CCc2ccc(O)cc2)C(=O)C(=O)N1CCC1CCCCC1` gave KB-3-1 tox inactive and KB-V1 cytotox inactive.
For CC(C)CN(C(=O)COC(=O)c1ccc([N+](=O)[O-])s1)c1c(N)n(Cc2ccccc2)c(=O)[nH]c1=O the results were KB-3-1 tox 21µM*, MCF10A rerep 1%, KB-V1 cytotox inactive and SW480 rerep inconclusive.
For COc1ccc(NC(=O)CN2CCN(S(=O)(=O)c3ccc(Cl)cc3)CC2)cc1 the results were KB-3-1 tox inactive, Gal4-VP16 FLuc 2%, RORgamma inh 12%, MCF10A rerep 8%, KB-V1 cytotox 16µM* and SW480 rerep 9%.
Screening CCCCCn1c(CNC(=O)c2ccc(F)cc2)nc2ccccc21 returned KB-3-1 tox inactive and KB-V1 cytotox inconclusive.
`COc1ccc(C2NC(=S)NC3=C2CCc2cc(OC)ccc23)cc1` (centres undefined) gave KB-3-1 tox inactive, Gal4-VP16 FLuc inconclusive, RORgamma inh 0.56µM*, MCF10A rerep 17%, KB-V1 cytotox inactive and SW480 rerep inconclusive.
O=C(c1[nH]c(C(F)(F)F)nc1-c1ccccc1)N1CCN(c2cccc(C(F)(F)F)n2)CC1 was read as KB-3-1 tox 5.2µM* and KB-V1 cytotox inconclusive.
`COCCNC(=O)c1cn(C)c2ccc(S(=O)(=O)N3CCCCC3)cc2c1=O` gave KB-3-1 tox 23µM*, Gal4-VP16 FLuc 3%, RORgamma inh -8%, MCF10A rerep 21%, KB-V1 cytotox inactive and SW480 rerep -8%.
Cc1ccc(S(=O)(=O)N2CCN(CC(=O)Nc3ccc([N+](=O)[O-])cc3)CC2)cc1C was read as KB-3-1 tox inactive, Gal4-VP16 FLuc -5%, RORgamma inh inconclusive, MCF10A rerep -13%, KB-V1 cytotox 18µM* and SW480 rerep -81%.
For Cc1ccccc1NC(=O)C1CCC(CNS(=O)(=O)c2ccc3c(c2)C(C)(C)C(=O)N3C)CC1 (centres undefined) the results were KB-3-1 tox inactive and KB-V1 cytotox inactive.
Screening COc1ccc(C(=O)N/N=C/c2ccc(OC)c(CN3CCCc4ccccc43)c2)cc1 returned KB-3-1 tox inactive, Gal4-VP16 FLuc inconclusive, RORgamma inh inconclusive, MCF10A rerep 15%, KB-V1 cytotox inactive and SW480 rerep -1%.
CN(C)c1ncnc2ccc(-c3cccnc3)cc12 was read as Gal4-VP16 FLuc -10% and RORgamma inh inconclusive.
CCOC(=O)c1ccc(NC(=O)c2cc(=O)c3cc(CC)ccc3o2)cc1 was read as KB-3-1 tox inactive and KB-V1 cytotox inactive.
COc1cccc(Cn2c(N)c(C#N)c3nc4ccccc4nc32)c1OC was read as KB-3-1 tox inactive, Gal4-VP16 FLuc -25%, RORgamma inh -25%, MCF10A rerep inconclusive, KB-V1 cytotox inactive and SW480 rerep inconclusive.
For COc1cccc(OCc2cc(C3Nc4ccccc4C(=O)N3c3ccccc3)ccc2OC)c1 (centres undefined) the results were KB-3-1 tox inconclusive and KB-V1 cytotox inactive.
Screening COc1ccc(CN(C)C(=O)c2cccc(NC(=O)CC3SC(N4CCCCC4)=NC3=O)c2)c(OC)c1 (centres undefined) returned KB-3-1 tox 16µM*, MCF10A rerep inconclusive, KB-V1 cytotox inactive and SW480 rerep 6.5µM*.
O=C(Nc1ccc(F)cc1)NC1(C(=O)NCc2ccc3c(c2)OCO3)CCCCC1 was read as KB-3-1 tox inactive, Gal4-VP16 FLuc 1%, RORgamma inh 30%, MCF10A rerep inconclusive, KB-V1 cytotox 16µM* and SW480 rerep 0%.
`COc1ccc(C2=Nc3ccccc3N(CC(=O)Nc3cccc(C(C)=O)c3)C(=O)C2)cc1` gave KB-3-1 tox inactive and KB-V1 cytotox inactive.
Screening Cc1cccc(-c2nnc(-c3cccc(NC(=O)Cc4cccs4)c3)o2)c1 returned KB-3-1 tox inactive, Gal4-VP16 FLuc 1%, RORgamma inh 26%, MCF10A rerep inconclusive, KB-V1 cytotox 21µM* and SW480 rerep inconclusive.
`O=S(=O)(Nc1ccc2c3c(cccc13)CC2)c1ccccc1` gave KB-3-1 tox inactive and KB-V1 cytotox inactive.
CCOC(=O)CCSc1nc(-c2ccc3c(c2)OCO3)cc(C(F)(F)F)c1C#N was read as KB-3-1 tox inactive, Gal4-VP16 FLuc -3%, RORgamma inh -42%, MCF10A rerep 5%, KB-V1 cytotox inactive and SW480 rerep -5%.
Cc1ccc(Nc2nc(C)nc(N)c2S(=O)(=O)c2ccccc2)cc1 was read as KB-3-1 tox inactive and KB-V1 cytotox inactive.
Screening Cc1noc(C)c1C(=O)N1CCN(c2ccc(OCc3ccccc3)cc2)CC1 returned KB-3-1 tox inconclusive, Gal4-VP16 FLuc 27%, RORgamma inh 26%, MCF10A rerep inconclusive, KB-V1 cytotox 15µM* and SW480 rerep -11%.
Screening CCCCC(=O)NC(c1ccc(N(C)C)cc1)c1ccc2cccnc2c1O (centres undefined) returned KB-3-1 tox inconclusive, Gal4-VP16 FLuc 3.2µM*, RORgamma inh 5µM*, MCF10A rerep inconclusive, KB-V1 cytotox inconclusive and SW480 rerep inconclusive.
